Results from PubChem BioAssay (NCATS).
Where “and” joins values, the source holds several entries; their conditions need not be identical. Equal entries are not always repeated. Inconclusive results are not listed. Calls of active or inactive are those of the source. Unless noted, calls follow the shape of the dose curve; as a rule, active = well fitted curve in the direction sought with a large enough effect; inconclusive = small, poorly fitted or top-dose-only effect, or another doubt; inactive = no such curve, though single readings can be large; an effect the other way counts as inactive or inconclusive.

What was measured:
[1] = biological target: Cytochrome P450 1A2 (Homo sapiens) (UniProt P05177); experiment: p450-cyp1a2 (AID 410; calls by dose curve; also: potency is read from the fitted curve at half-maximal effect)
Method in brief: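 Human CYP1A2 (20nM) demethylated Luciferin-ME at its Km (100uM) in 100mM KPO4. After 10 min compound preincubation, NADPH regeneration ran the reaction 60 min at room temperature. Luciferin was read by luminescence, normalized to 57 uM furafylline.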

[2] = biological target: Glucocorticoid receptor (Homo sapiens) (UniProt P04150); experiment: GR-GFP Redistribution (AID 450;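 active = compounds whose dose series gives a full or clear partial fitted curve of increased nuclear translocation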; also: potency is read from the fitted curve at half-maximal effect); conditions: U2OS GR-GFP nuclear translocation, laser cytometry, 2 h
[3] = biological target: Glucocorticoid receptor (Homo sapiens) (UniProt P04150); experiment: GR-EFC Redistribution (AID 451; calls by dose curve; also: potency is read from the fitted curve at half-maximal effect); conditions: CHO-K1 GR-EFC translocation, beta-gal luminescence, 2 h
Method in brief: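 CHO-K1 cells expressing nuclear EA and GR-ED fragments of b-gal; compounds titrated up to 46 uM final, 2 h at 37 C. GR nuclear translocation read as complemented b-gal luminescence after 1 h RT detection.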

[4] = biological target: Mitogen-activated protein kinase 10 (Mus musculus) (UniProt Q61831); experiment: JNK3 AlphaScreen Assay (AID 530; active = well fitted curve in either direction with a large enough effect, not every such curve was filed as active;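 also: kinase came from lysate of stimulated human HepG2 cells; signal reports phosphorylation of biotinylated GST-cJun 1-79 at Ser73 with 10 µM ATP; % is scaled to controls: 0 for no effect and ±100 for the full control effect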)
Method in brief: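 qHTS format: compounds tested as titrations against IL-1beta/TNF-alpha-activated HepG2 lysate JNK3 with biotin-GST-cJun substrate and 10 uM ATP at room temperature. Loss of anti-phospho-cJun AlphaScreen signal indicates inhibition.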

[5] = biological target: 3',5'-cyclic-AMP phosphodiesterase 4B (Homo sapiens) (UniProt Q07343); experiment: qHTS Assay for Inhibitors of PDE-IV (AID 607; active = well fitted activation curve with a large enough effect in the main read-out, with a control signal flat, not every such curve was filed as active; also: % of control where 0% means no effect)
Method in brief: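 Live HEK293 cells with a modified cyclic nucleotide-gated (CNG) channel report intracellular cAMP via membrane-potential dye fluorescence (ex 535/em 590 nm). Endogenous PDE-IV was targeted. Compounds were tested at up to 22.9 uM final; RO 20-1724 100 uM served as control.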

[6] = biological target: Cytochrome P450 2C9 (Homo sapiens) (UniProt P11712); experiment: qHTS Assay for Inhibitors and Substrates of Cytochrome P450 2C9 (AID 883); also: % is scaled to controls: 0 for no effect and ±100 for the full control effect; nearly all actives have a fitted effect of over 60% in size
Method in brief: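 10nM CYP2C9 + 100uM Luciferin-H (=KM), 25mM KPO4; cpd 10 min 37C; NADPH regen, 60 min 37C; stop/detect with P450 Glo-Buffer 20 min; luminescence. Norm. to 57uM sulphaphenazole as full inhibition.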

[7] = biological target: Cytochrome P450 2D6 (Homo sapiens) (UniProt P10635); experiment: qHTS Assay for Inhibitors and Substrates of Cytochrome P450 2D6 (AID 891); also: potency is read from the fitted curve at half-maximal effect; nearly all actives have a fitted effect of over 60% in size
Method in brief: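 Human CYP2D6 (5 nM) with 30 uM Luciferin-ME EGE (at Km) in 100 mM KPO4, compound preincubated 10 min, then NADPH regeneration system for 60 min at room temperature. Luciferin read by luminescence; normalized to 1.43 uM quinidine.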

[8] = biological target: Cytochrome P450 2C19 (Homo sapiens) (UniProt P33261); experiment: qHTS Assay for Inhibitors and Substrates of Cytochrome P450 2C19 (AID 899); also: % is scaled to controls: 0 for no effect and ±100 for the full control effect; nearly all actives have a fitted effect of over 60% in size
Method in brief: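 Luminescent read-out of luciferin formed from Luciferin-H EGE (10uM, equal to KM). Enzyme 5nM in 50mM KPO4; compound added, 10 min at 37C, then NADPH regenerating system for 60 min at 37C. Full inhibition defined by 57uM ketoconazole.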

[9] = qHTS for Inhibitors of the Functional Ribonucleoprotein Complex (vRNP) of Lassa (LASV) Arenavirus: LASV Primary Screen - GLuc reporter signal (AID 1347082; calls by dose curve; tested in HEK293 reporter line; also: % is scaled to controls: 0 for no effect and ±100 for the full control effect; nearly all actives have a fitted effect of over 60% in size)
[10] = qHTS for Inhibitors of the Functional Ribonucleoprotein Complex (vRNP) of Lassa (LASV) Arenavirus: Viability assay - alamar blue signal for LASV Primary Screen (AID 1347083; calls by dose curve; tested in HEK293 reporter line; also: % is scaled to controls: 0 for no effect and ±100 for the full control effect; nearly all actives have a fitted effect of over 80% in size)
[11] = qHTS for Inhibitors of the Functional Ribonucleoprotein Complex (vRNP) of Lymphocytic Choriomeningitis Arenaviruses (LCMV): Viability assay - alamar blue signal for LCMV Primary Screen (AID 1347085; calls by dose curve; tested in HEK293 reporter line; also: % is scaled to controls: 0 for no effect and ±100 for the full control effect; nearly all actives have a fitted effect of over 80% in size)
[12] = biological target: Nucleoprotein (Lymphocytic choriomeningitis virus (strain Armstrong)) (UniProt P09992); experiment: qHTS for Inhibitors of the Functional Ribonucleoprotein Complex (vRNP) of Lymphocytic Choriomeningitis Arenaviruses (LCMV): LCMV Primary Screen - GLuc reporter signal (AID 1347086; calls by dose curve; also: % is scaled to controls: 0 for no effect and ±100 for the full control effect; nearly all actives have a fitted effect of over 70% in size)
[13] = Primary qHTS for small molecule stabilizers of the endoplasmic reticulum resident proteome: Secreted ER Calcium Modulated Protein (SERCaMP) assay (AID 1508630); also: % is scaled to controls: 0 for no effect and ±100 for the full control effect
Method in brief: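 GLuc-SERCaMP-expressing SH-SY5Y cells, pretreated 16 h with compound, are challenged with thapsigargin to empty ER calcium stores; after 4 h, coelenterazine is added directly to the medium and luminescence is imaged.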

[14] = biological target: Cytochrome P450 3A4 (Homo sapiens) (UniProt P08684); experiment: qHTS Assay for Inhibitors and Substrates of Cytochrome P450 3A4 (AID 884); also: % is scaled to controls: 0 for no effect and ±100 for the full control effect; nearly all actives have a fitted effect of over 50% in size
Method in brief: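 20 nM human CYP3A4 with 25 uM Luciferin-PPXE (at KM) in 200 mM KPO4, preincubated 10 min with compound; NADPH regeneration started a 60 min RT reaction. Luciferin detected by luminescence, normalized to 57 uM ketoconazole as full inhibition.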

[15] = biological target: Cytochrome P450 3A4 (Homo sapiens) (UniProt P08684); experiment: qHTS Assay for Activators of Cytochrome P450 3A4 (AID 885); also: nearly all actives have a fitted effect of over 65% in size
Method in brief: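 Quantitative HTS format: compounds preincubated with 20nM human CYP3A4 and Luciferin-PPXE substrate at KM, reaction started by NADPH regeneration, stopped after 60 min, luciferase luminescence read 20 min later.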

[16] = qHTS Assay for Identification of Small Molecule Antagonists for Thrombopoietin (TPO) Signaling Pathway (AID 918); conditions: TPO-dependent cell signaling reporter, antagonist mode
Method in brief: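 Murine Ba/F3 cells stably expressing human TPO receptor and a Glycoprotein IIb promoter–luciferase reporter were IL-3-starved overnight, treated with compounds plus TPO (26 pM final, its EC50) for 24 hrs at 37 C, then read by luminescence.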

[17] = biological target: Muscarinic acetylcholine receptor M1 (Rattus norvegicus) (UniProt P08482); experiment: qHTS Assay for Antagonists of Acetylcholine Muscarinic M1 Receptor: Kinetic Measurement of Intracellular Calcium Response (AID 943); also: potency is read from the fitted curve at half-maximal effect; nearly all actives have a fitted effect of over 75% in size
Method in brief: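 CHO cells stably expressing rat M1 were loaded with no-wash Fluo-4 dye for 1 h at 37C, pre-incubated 10 min with compound, then challenged with EC80 carbachol (100 nM final); kinetic calcium read 4 min, peak/basal ratio.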

[18] = biological target: Alpha-galactosidase (Coffea arabica) (UniProt Q42656); experiment: Counterscreen for Glucocerebrosidase Inhibitors: qHTS Assay for Coffee Bean alpha-Galactosidase at pH 4.5 (AID 957);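 also: plate controls were enzyme alone for no effect and no enzyme for full effect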
Method in brief: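 Green coffee bean enzyme (2 nM final) was incubated with compounds (0.7 nM to 77 uM) and 4-methylumbelliferyl alpha-D-galactopyranoside (80 uM final) in 50 mM citric acid, 0.005% Tween-20, pH 4.5, 20 min at room temperature; AC50 from Hill fits.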

[19] = qHTS Assay for Lipid Storage Modulators (AID 1519; calls by dose curve); conditions: Drosophila S3 cells, BODIPY lipid droplet/cell ratio, laser cytometry, cells loaded with oleic acid; for activity change, negative = inhibition: at 57.5 µM (top of the series)
Method in brief: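 Cells seeded at 5,000 per well were treated with compounds over a concentration series and loaded with oleic acid (400 uM, as added). Lipid droplet fluorescence (488 nm excitation, 500-530 nm channel) was read by laser-scanning cytometry and normalized to 20 uM Triacsin C.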

[20] = qHTS for differential inhibitors of proliferation of Plasmodium falciparum line 7G8 (AID 1815);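 also: potency is read from the fitted curve at half-maximal effect; parasite growth measured after three days of incubation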
[21] = qHTS for differential inhibitors of proliferation of Plasmodium falciparum line GB4 (AID 1816); conditions: Potency: Plasmodium falciparum GB4 proliferation inhibition;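 also: potency is read from the fitted curve at half-maximal effect; parasite growth measured after 72 h incubation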
[22] = qHTS for differential inhibitors of proliferation of Plasmodium falciparum line 3D7 (AID 1876); also: potency is read from the fitted curve at half-maximal effect
[23] = qHTS for differential inhibitors of proliferation of Plasmodium falciparum line D10 (AID 1877);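 also: potency is read from the fitted curve at half-maximal effect; parasites grown with compound for 72 h before DNA staining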
[24] = qHTS for differential inhibitors of proliferation of Plasmodium falciparum line Dd2 (AID 1882); conditions: Potency: Plasmodium falciparum Dd2 proliferation inhibition; also: potency is read from the fitted curve at half-maximal effect; nearly all actives have a fitted effect of over 65% in size
Method in brief: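 SYBR Green I DNA fluorescence read-out, ex 485/em 535 nm. Signals were normalized to 0.29 uM artemisinin and DMSO wells, then corrected using vehicle-only plates flanking each stack. Parasite growth ran 72 h in erythrocytes before lysis.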

[25] = qHTS for differential inhibitors of proliferation of Plasmodium falciparum line W2 (AID 1883); conditions: Potency: Plasmodium falciparum W2 proliferation inhibition;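 also: potency is read from the fitted curve at half-maximal effect; parasites grown with compound for 72 h before lysis and staining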
[26] = qHTS for differential inhibitors of proliferation of Plasmodium falciparum line HB3 (AID 1886); conditions: Potency: Plasmodium falciparum HB3 proliferation inhibition;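 also: potency is read from the fitted curve at half-maximal effect; parasites grown with compound for 72 h before SYBR Green readout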
[27] = High Content Imaging Cell-Based qHTS for Inhibitors of the mTORC1 Signaling Pathway in MEF Cells (AID 2667); also: potency is read from the fitted curve at half-maximal effect
Method in brief: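 WT MEFs (Tsc2-/-, p53-/- re-expressing Tsc2), in DMEM + 10% FBS, were treated with compound for 24 h at 37 C. Cells were then fixed and stained for phospho-rpS6 Ser235/236 with propidium iodide as cell count. Values are % positive cells, with thresholds set against rapamycin-treated cells.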

[28] = biological target: M-phase phosphoprotein 8 (Homo sapiens) (UniProt Q99549); experiment: qHTS Validation Assay for Inhibitors for MPP8 Chromodomain Interactions with Methylated Histone Tails (AID 488949);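 also: AlphaScreen signal from MPP8 chromodomain bound to biotinylated H3K9me3 peptide; top concentration of the series differs between compounds; % is scaled to controls: 0 for no effect and ±100 for the full control effect; nearly all actives have a fitted effect of over 55% in size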
Method in brief: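 AlphaScreen proximity signal from streptavidin donor and Ni-chelate acceptor beads (10 ug/mL each) reported binding of MPP8 to trimethyl-K9 H3(1-18) peptide, both at 50 nM. The complex formed 30 min before a 30 min compound exposure at room temperature, in PBS pH 7.4.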

[29] = biological target: D(1A) dopamine receptor (Homo sapiens) (UniProt P21728); experiment: HTS Assay for Allosteric Agonists of the Human D1 Dopamine Receptor: Primary Screen for Potentiators (AID 488982); also: 0% is about no effect
Method in brief: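 Tetracycline-induced HEK293 Trex D1 cells with forced coupling to calcium, loaded with no-wash calcium dye; kinetic fluorescence read 180 s after compound addition for agonism, then a further 180 s after an EC20 dopamine challenge for potentiation.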

[30] = Inducers of the Endoplasmic Reticulum Stress Response (ERSR) in human glioma: Validation (AID 504836); also: 0% is about no effect
Method in brief: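 Stably transfected U87-MG glioma cells carrying a GRP78-based luciferase sensor; 16 h compound incubation. Luminescence end-point read 10 min after Bright-Glo addition at room temperature.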

[31] = biological target: Voltage-gated inwardly rectifying potassium channel KCNH2 (Homo sapiens) (UniProt Q12809); experiment: qHTS Assay for Small Molecule Inhibitors of the Human hERG Channel Activity (AID 588834);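 also: potency is read from the fitted curve at half-maximal effect; lower thallium flux fluorescence means stronger hERG block; nearly all actives have a fitted effect of over 50% in size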
Method in brief: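 Kinetic FDSS fluorescence; U2OS + hERG BacMam (~100 virus particles/cell); FluxOR Tl+ flux; ~10 min cpd; AC50 (Hill).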

[32] = Stat Signaling Pathway (AID 446; active = well fitted curve in either direction with a large enough effect, not every such curve was filed as active;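 also: ME-180 cervical cancer cells given 40 pM IL-6 alongside compound; SIE-controlled beta-lactamase reporter measured as 460/530 nm FRET emission ratio; % is scaled to controls: 0 for no effect and ±100 for the full control effect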)
Method in brief: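 IL-6/STAT signaling read in ME-180 cells via an SIE beta-lactamase reporter. Stimulus was 40 pM IL-6 (its AC50) for 5 hrs, so both activation and inhibition register.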

[33] = Confirmation and Secondary Assay for Modulators of Hemoglobin Beta Chain Splicing at IVS2 654 locus (AID 910);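 also: HeLa cells stably carrying EGFP split by mutant beta-globin IVS2-654 intron; % of control where 0% means no effect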
Method in brief: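 HeLa cells stably expressing EGFP interrupted by β-globin IVS2-654 intron, seeded overnight in Opti-MEM/2% FCS, then treated 2 days at 37 °C. Restored splicing read as total peak GFP intensity per well by laser scanning cytometry (488 nm excitation, 500–520 nm emission); 500 nM antisense PNA as control.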

[34] = Confirmation and Secondary Assay for Modulators of Hemoglobin Beta Chain Splicing at IVS2 705 locus (AID 930);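 also: HeLa cells stably expressing the EGFP-705 splicing reporter; GFP fluorescence per well restored by corrected splicing of the IVS2-705 intron in EGFP; % of control where 0% means no effect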
Method in brief: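 HeLa EGFP-705 reporter; 500 cells/well, o/n 37C 5% CO2; cpd 2 d; 488 ex/500-520 em laser scan; total peak GFP intensity/well. Ref: 500 nM […] antisense PNA.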

[35] = Cytotoxicity counterscreen for inhibitors of SARS-CoV-2 cell entry (AID 1645845; calls by dose curve; also: % is scaled to controls: 0 for no effect and ±100 for the full control effect; nearly all actives have a fitted effect of over 50% in size)
Method in brief: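 HEK293-ACE2 cells (Expi293F stably expressing human ACE2) seeded overnight, then compound for 1 h plus 48 h at 37C. Viability as ATP content by luminescence; normalized to wells with cells and media-only wells.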

[36] = biological target: Rap guanine nucleotide exchange factor 3 (Homo sapiens) (UniProt O95398); experiment: Confirmatory qHTS for agonist of cAMP-regulated guanine nucleotide exchange factor 3 (EPAC1) (AID 1645881)
[37] = biological target: Rap guanine nucleotide exchange factor 4 (Homo sapiens) (UniProt Q8WZA2); experiment: Confirmatory qHTS for agonist of cAMP-regulated guanine nucleotide exchange factor 4 (EPAC2) (AID 1645884)
[38] = biological target: Rap guanine nucleotide exchange factor 4 (Homo sapiens) (UniProt Q8WZA2); experiment: Confirmatory qHTS for antagonist of cAMP-regulated guanine nucleotide exchange factor 4 (EPAC2) (AID 1645885)
[39] = biological target: Rap guanine nucleotide exchange factor 3 (Homo sapiens) (UniProt O95398); experiment: Counterscreen qHTS for antagonist of cAMP-regulated guanine nucleotide exchange factor 3 (EPAC1) (AID 1645888)
Method in brief: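 Rap1B–BODIPY-GDP (250 nM) with 50 uM GDP; compounds pin-transferred to 9.74 nM–152 uM final (activator) or from 7.32 nM upwards (inhibitor). Fluorescence Ex/Em 480/540 nm read at 5 and 30 min, then after adding cAMP or buffer, at room temperature.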

[40] = measured here: cell count channel max response
[41] = measured here: lipid channel max response

Rap guanine nucleotide exchange factor 3 (Homo sapiens), sequence (O95398 whole entry, looked up): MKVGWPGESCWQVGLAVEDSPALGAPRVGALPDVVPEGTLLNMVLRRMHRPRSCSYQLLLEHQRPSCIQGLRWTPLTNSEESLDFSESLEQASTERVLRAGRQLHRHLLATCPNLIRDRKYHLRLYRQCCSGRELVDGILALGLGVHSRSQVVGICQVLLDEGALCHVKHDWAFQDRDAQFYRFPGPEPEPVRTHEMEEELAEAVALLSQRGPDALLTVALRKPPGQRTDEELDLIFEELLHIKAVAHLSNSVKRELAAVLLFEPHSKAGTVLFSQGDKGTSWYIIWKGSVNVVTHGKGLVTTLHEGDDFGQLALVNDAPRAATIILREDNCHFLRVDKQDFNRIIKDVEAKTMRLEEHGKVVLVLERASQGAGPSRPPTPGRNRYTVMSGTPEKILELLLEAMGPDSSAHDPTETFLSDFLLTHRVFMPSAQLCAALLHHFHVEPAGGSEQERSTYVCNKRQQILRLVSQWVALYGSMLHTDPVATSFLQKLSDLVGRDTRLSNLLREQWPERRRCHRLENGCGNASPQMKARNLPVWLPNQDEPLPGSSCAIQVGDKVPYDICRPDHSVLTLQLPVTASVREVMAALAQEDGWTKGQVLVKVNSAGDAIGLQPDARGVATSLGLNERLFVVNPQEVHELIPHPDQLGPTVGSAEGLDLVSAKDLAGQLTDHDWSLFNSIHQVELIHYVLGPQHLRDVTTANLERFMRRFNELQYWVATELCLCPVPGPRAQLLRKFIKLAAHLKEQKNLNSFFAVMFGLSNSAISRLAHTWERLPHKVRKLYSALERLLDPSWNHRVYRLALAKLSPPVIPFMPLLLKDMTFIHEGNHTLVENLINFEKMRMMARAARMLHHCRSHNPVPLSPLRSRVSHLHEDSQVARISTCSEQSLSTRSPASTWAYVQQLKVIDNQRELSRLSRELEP
Rap guanine nucleotide exchange factor 4 (Homo sapiens), sequence (Q8WZA2 whole entry, looked up): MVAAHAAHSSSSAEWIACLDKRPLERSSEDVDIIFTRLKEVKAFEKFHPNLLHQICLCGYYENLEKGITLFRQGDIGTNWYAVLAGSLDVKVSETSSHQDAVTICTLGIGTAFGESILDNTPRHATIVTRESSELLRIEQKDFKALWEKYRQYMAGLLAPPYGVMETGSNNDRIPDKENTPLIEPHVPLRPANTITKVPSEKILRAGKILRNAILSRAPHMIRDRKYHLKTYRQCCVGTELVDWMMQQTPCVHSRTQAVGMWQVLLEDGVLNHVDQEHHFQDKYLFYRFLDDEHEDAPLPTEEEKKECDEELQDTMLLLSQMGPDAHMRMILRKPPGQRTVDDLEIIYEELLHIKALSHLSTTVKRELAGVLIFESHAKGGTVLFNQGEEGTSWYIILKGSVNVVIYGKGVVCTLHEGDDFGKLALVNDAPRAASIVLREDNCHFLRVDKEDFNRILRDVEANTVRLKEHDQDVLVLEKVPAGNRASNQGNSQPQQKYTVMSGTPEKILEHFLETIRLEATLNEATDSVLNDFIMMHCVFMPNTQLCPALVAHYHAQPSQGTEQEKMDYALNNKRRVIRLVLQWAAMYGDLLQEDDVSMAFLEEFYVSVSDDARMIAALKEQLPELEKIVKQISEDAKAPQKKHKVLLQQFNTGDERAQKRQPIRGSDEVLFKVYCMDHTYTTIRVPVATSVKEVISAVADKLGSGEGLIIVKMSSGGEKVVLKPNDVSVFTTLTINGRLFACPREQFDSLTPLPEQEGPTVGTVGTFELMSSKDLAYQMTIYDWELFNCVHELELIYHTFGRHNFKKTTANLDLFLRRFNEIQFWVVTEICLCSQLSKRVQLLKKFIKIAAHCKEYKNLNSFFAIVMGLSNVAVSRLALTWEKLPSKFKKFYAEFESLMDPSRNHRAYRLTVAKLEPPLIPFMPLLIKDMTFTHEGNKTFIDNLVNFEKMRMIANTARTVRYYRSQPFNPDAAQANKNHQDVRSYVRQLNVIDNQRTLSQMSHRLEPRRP
Cytochrome P450 3A4 (Homo sapiens), sequence (P08684 whole entry, looked up): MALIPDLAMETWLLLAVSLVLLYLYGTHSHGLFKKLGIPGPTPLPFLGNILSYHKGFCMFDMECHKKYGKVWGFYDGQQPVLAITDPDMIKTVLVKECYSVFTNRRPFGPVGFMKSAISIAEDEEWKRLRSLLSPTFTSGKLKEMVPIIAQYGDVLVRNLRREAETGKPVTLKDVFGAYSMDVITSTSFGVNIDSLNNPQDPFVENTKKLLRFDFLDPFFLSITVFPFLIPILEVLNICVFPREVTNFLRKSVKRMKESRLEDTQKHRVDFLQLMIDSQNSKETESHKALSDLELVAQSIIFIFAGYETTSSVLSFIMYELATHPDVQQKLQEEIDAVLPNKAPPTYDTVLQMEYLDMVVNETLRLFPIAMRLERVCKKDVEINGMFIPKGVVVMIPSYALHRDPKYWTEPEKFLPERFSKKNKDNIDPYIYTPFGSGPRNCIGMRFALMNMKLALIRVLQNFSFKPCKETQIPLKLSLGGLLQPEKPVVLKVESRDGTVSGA
Nucleoprotein (Lymphocytic choriomeningitis virus (strain Armstrong)), sequence (P09992 whole entry, looked up): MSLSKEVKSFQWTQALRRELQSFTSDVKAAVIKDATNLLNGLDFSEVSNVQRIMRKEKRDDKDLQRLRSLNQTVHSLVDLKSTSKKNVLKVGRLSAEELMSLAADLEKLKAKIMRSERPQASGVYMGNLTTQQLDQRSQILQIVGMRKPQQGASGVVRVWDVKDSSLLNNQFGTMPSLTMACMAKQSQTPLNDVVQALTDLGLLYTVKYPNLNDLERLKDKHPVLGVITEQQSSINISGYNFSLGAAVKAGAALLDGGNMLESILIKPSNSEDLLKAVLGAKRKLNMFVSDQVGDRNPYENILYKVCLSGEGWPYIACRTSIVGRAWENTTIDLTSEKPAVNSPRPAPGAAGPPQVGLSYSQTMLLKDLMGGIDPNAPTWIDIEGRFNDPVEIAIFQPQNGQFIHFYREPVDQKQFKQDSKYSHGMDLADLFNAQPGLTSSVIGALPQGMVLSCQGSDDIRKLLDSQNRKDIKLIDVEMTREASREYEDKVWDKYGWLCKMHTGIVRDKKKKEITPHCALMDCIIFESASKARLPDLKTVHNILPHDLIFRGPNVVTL
Glucocorticoid receptor (Homo sapiens), sequence (P04150 whole entry, looked up, the tested form may be a part): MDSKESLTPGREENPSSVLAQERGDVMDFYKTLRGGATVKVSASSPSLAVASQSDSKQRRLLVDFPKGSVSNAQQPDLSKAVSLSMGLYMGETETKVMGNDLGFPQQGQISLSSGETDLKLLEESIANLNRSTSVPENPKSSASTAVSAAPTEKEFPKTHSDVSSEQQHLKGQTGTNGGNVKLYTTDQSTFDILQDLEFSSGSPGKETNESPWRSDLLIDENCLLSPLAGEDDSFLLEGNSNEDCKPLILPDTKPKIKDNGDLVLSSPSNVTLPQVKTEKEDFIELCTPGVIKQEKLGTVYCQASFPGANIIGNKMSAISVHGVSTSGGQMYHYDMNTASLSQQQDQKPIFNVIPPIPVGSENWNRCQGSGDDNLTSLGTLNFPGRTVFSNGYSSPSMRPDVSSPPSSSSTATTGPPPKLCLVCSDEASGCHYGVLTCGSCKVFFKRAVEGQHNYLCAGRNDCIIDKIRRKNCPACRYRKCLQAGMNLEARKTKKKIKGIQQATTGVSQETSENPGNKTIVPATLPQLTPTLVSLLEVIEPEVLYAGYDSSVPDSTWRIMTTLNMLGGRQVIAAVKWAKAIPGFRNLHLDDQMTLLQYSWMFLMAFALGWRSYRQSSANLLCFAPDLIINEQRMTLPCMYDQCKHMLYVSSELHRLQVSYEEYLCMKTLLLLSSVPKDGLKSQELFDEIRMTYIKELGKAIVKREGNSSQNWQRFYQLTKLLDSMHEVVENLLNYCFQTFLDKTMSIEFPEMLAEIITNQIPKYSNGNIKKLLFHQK
Cytochrome P450 2D6 (Homo sapiens), sequence (P10635 whole entry, looked up): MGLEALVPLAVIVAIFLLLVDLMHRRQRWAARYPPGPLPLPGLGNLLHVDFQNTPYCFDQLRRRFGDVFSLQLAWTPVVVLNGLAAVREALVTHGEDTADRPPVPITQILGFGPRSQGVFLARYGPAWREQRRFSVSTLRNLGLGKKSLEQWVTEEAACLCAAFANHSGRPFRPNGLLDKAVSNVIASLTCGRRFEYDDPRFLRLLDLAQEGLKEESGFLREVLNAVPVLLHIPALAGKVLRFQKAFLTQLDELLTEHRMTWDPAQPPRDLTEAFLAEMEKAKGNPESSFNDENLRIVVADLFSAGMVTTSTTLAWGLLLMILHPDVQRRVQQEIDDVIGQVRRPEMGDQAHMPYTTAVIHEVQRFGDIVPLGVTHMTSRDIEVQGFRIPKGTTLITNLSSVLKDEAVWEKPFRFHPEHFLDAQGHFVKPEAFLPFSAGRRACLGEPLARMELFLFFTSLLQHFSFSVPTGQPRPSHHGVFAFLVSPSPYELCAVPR
Cytochrome P450 2C9 (Homo sapiens), sequence (P11712 whole entry, looked up): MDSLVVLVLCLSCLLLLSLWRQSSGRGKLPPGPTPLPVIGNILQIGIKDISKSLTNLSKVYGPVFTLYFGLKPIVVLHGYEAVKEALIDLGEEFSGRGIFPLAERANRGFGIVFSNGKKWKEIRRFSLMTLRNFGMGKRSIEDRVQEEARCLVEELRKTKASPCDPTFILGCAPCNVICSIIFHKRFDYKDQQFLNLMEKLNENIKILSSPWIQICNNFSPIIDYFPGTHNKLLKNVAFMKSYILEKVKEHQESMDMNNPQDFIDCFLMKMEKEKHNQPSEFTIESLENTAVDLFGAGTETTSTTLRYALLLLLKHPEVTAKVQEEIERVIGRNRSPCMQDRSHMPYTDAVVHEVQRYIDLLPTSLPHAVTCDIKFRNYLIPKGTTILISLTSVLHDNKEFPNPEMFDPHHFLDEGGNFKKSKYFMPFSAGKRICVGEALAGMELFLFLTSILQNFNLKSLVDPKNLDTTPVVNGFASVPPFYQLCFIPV

CC1=C[C@@H]2c3cccc4[nH]cc(c34)C[C@H]2N(C)C1
active: Potency [1] 3.16 µM | Potency [7] 2 µM
inactive: Potency [2] > 46 µM | Potency [3] > 46 µM | outcome [4] | Potency [5] | Potency [6] | Potency [8] | Potency [9] | Potency [10] | Potency [11] | Potency [12] | Potency [13]

OC1(c2ccc(Cl)cc2)CCN(Cc2c[nH]c3ccccc23)CC1
-29.2%: max response [19, 40]
active: Potency [15] 2.51 µM | Potency [7] 0.316 µM | Potency [16] 10 µM | Potency [17] 11.2 µM | Potency [20] 7.08 µM | Potency [21] 8.91 µM | Potency [22] 5.01 µM | Potency [23] 10 µM | Potency [24] 11.2 µM | Potency [25] 3.98 µM | Potency [26] 10 µM | Potency [27] 2.33 µM | Potency [31] 0.794 µM
-25.1%: max response [19, 41]
inactive: Potency [6] | Potency [14] | outcome [18] | activity change, negative = inhibition [19] 1.03% | Potency [28] | Potency [29] | outcome [30] | Potency [9] | Potency [10] | Potency [11] | Potency [12]

Clc1ccc(COC(Cn2ccnc2)c2ccc(Cl)cc2Cl)c(Cl)c1 (stereo not given)
active: Potency [38] 49.4 µM and 21.3 µM
-3.69%: max response [19, 41]
inactive: outcome [32] | Potency [15] | Potency [33] | outcome [34] | activity change, negative = inhibition [19] 3.93% | Potency [9] | Potency [10] | Potency [11] | Potency [12] | Potency [35] | outcome [36] | outcome [37] | outcome [39]
-9.24%: max response [19, 40]
